Results reported in the supplement of paper PMC6555819.

How the values were obtained:
Experiment in all cases: PBM binding z-score (relative to random genomic background probes); higher = stronger binding; sequences stand for … in GC…GCGATTGACAGCGTAGAATGAAGG
[1] = system: FXR:RXRa (NR concentration 270 nM, RXRa partner concentration 90 nM)
How it was run: (§1)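 Custom Agilent 4×180K protein-binding microarrays carried double-stranded probes, each with a 34-nt variable region. These regions held direct-repeat seeds, single-nucleotide variants, half-site ablations and random human genomic background sequences. Ligand-free nuclear receptor dimers were incubated on the arrays for 1 h, antibodies against each partner (one per run) detected binding, and scanned fluorescence was regression-normalized. Binding z-scores take the random background probes as reference.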

[2] = system: LXRa:RXRa (NR concentration 270 nM, RXRa partner concentration 90 nM)
How it was run: as §1

[3] = system: LXRa homodimer (NR concentration 270 nM)
How it was run: as §1

[4] = system: LXRb:RXRa (NR concentration 270 nM, RXRa partner concentration 90 nM)
How it was run: as §1

[5] = system: LXRb homodimer (NR concentration 270 nM)
How it was run: as §1

[6] = system: PPARa:RXRa (NR concentration 270 nM, RXRa partner concentration 90 nM)
How it was run: as §1

[7] = system: PPARg:RXRa (NR concentration 180 nM, RXRa partner concentration 90 nM)
How it was run: as §1

[8] = system: PPARg:RXRa 270nM:90nM, anti-RXR (NR concentration 270 nM, RXRa partner concentration 90 nM)
How it was run: as §1

[9] = system: PPARg:RXRa 30nM:10nM, anti-RXR (NR concentration 30 nM, RXRa partner concentration 10 nM)
How it was run: as §1

[10] = system: PPARg:RXRa 90nM:30nM, anti-RXR (NR concentration 90 nM, RXRa partner concentration 30 nM)
How it was run: as §1

Sequence	PBM binding z-score [1]	PBM binding z-score [2]	PBM binding z-score [3]	PBM binding z-score [4]	PBM binding z-score [5]	PBM binding z-score [6]	PBM binding z-score [7]	PBM binding z-score [8]	PBM binding z-score [9]	PBM binding z-score [10]
GCAGACAGGTGAAACGCAGGTCACTCAGGGTGGC	1.55	2.05	0.579	1.27	-0.88	2.57	0.931	1.01	-0.357	0.0435
TCTATTACTTGATTAGGGCAACCGAAACAGCGGA	0.823	0.881	0.41	0.812	0.945	0.975	0.4	1.9	3.76	2.94
AGAATGAGTTTATACGTAGATCAGGGAAGAAAGT	-0.0777	-0.0651	-0.37	-0.296	-0.286	-0.283	0.634	-0.311	0.114	-0.213
ACTAGCAGGCCAAGTTAGGGTCACTCAAACAAAG	1.87	1.73	-0.142	2.55	-0.86	3.36	0.753	1.38	-0.00931	1.07
CAGCCTAGGTCAGGGCCGGTATAGGAGGAACGTT	1.62	0.777	-0.703	0.466	-1.51	1.97	0.482	0.692	-0.326	-0.0222
CCTAGCAGGCCAGGGTCACTCATGCATTTCGCTT	1.41	1.5	-0.432	1.72	-0.832	2.91	0.947	1.24	-0.332	0.442
TCTCGGAGGACACGAAAGGTCACAGCTCGACATC	4.58	5.46	4.91	4.7	0.595	4.62	2.83	4.15	3.13	3.77
CATACAGGGTCAGCTAGTCCAGAGTAGGGACGGC	4.47	2.76	-0.017	2.18	0.191	4.2	3.22	2.78	0.664	2.06
TCATATAGGTATACAGGTGAAAGTCCGTAAGTTA	1.01	1.13	0.26	1.2	0.257	1.9	2.4	3.24	3.8	3.58
CGAACGTGGGCATGAGTTGATAGCAAATGCCGAT	-0.892	-0.876	-1.04	-0.998	-1.27	-1.82	0.51	-0.55	-0.697	-0.428
TAATATAGGTAAAGGTGAAAGTCGAACGATATGA	1.14	1.33	0.478	1.55	0.351	4.23	6.52	6.14	4.8	6.35
CCGACTGAGGCATAAGGTTACCATAAGCCAGCCC	0.414	2.01	-0.182	1.05	-1.08	1.18	0.973	1.31	-0.0351	0.852
CCTAGCAGGCCAATCTGGGGCACTCAAGGCTTGA	-0.393	-0.285	-0.624	-0.768	-1.24	0.967	0.549	0.547	-0.732	-0.289
CGTCCAAGGTCATAGGAGCTCAGTGAAGACAGAT	7.5	5.19	0.569	3.82	0.584	5.64	4.69	5.04	1.57	3.6
CGTCCAAAGTCAAGGTCAGTGAAAGAGACTCGAA	2.34	2.12	0.643	1.74	0.209	2.8	0.614	1.04	0.0766	0.615
CCAGACAGGTGAAGGGTAACTCAGTCTGGTACGC	-0.0331	0.00398	-0.524	0.172	-0.582	1.76	2.98	3.63	1.6	3.42
GCTCGGAGGACAAGCTCAGAGCTTTGTCCGTAGA	-0.583	-0.885	-0.935	-0.784	-0.639	-0.425	-1.69	-1.3	-1.5	-1.33
ATCTCTAGGTAACAAGTTCAGTGACAGAGAGGAC	0.767	0.889	0.72	0.57	0.85	1.52	1.61	2.21	0.948	1.88
CCTACTGCGCCATCAGGTCATTGATATCAACGTT	1.39	1.32	1.7	2.2	1.17	1.73	0.376	0.994	0.212	0.573
GCTCGGAGGACAAGGTCAGAACTTTGTCCGTAGA	1.86	1.64	-0.253	1.31	-0.462	2.22	0.592	1.57	0.0801	0.802
AGTCTAAGTTCATCTAGGTAACGTAAGATATGCT	4.07	4.07	1.92	2.09	0.539	3.17	1.72	2.24	0.691	1.31
ACTATTAGTTGAGACGAGGACAACCGATAGGTTG	0.431	0.148	0.167	-0.324	0.49	-0.169	0.659	-0.132	0.0741	0.0272
AGTCAAAGTTCGGGACGAGGTAACGTAAAGCACG	0.65	0.402	-0.198	0.242	-0.3	1.08	1.85	2.33	0.491	1.33
CGCACGAGGGCATGAGTTGATAGCAAATGCCGAT	0.564	0.295	-0.626	0.0671	-0.764	1.1	0.947	0.583	-0.123	0.22
